Consider 37 compounds from PubChem BioAssay (NCATS).

Inconclusive results are not listed. Entries that show only a call come without a potency. Active and inactive are the calls of the source. Calls come from the whole dose curve; as a rule, active = well fitted curve in the direction sought with a large enough effect; inconclusive = small, poorly fitted or top-dose-only effect, or another doubt; inactive = no such curve, though single readings can be large; an effect the other way counts as inactive or inconclusive.

The target in experiment [1] is Aldehyde dehydrogenase, mitochondrial (Homo sapiens) (UniProt P05091). The experiment can be described thus: qHTS for Inhibitors of the Aldehyde Dehydrogenase Family (ALDH2) Primary screen (AID 2061308; note: nearly all actives have a fitted effect of over 55% in size). (qHTS replaces the single test concentration by a dilution series.)
The target in experiment [2] is Retinaldehyde dehydrogenase 3 (Homo sapiens) (UniProt P47895). The experiment is described as follows: qHTS for Inhibitors of the Aldehyde Dehydrogenase Family (ALDH1A3) Primary screen (AID 2061315).

As for `Cc1ccccc1C(=O)N1CCc2cc(-c3ccnc(NC(=O)Cc4ccccc4)n3)ccc21`, the Potency entry in experiment [1] and in experiment [2] was “inactive” each time.
For `Cc1cc(C)nc(NC(=S)N2CCN(c3ccc(S(C)(=O)=O)cc3F)CC2)c1`, the Potency result in experiment [1] and in experiment [2] was “inactive” each time.
With `Cc1cc(C)nc(NC(=S)N2CCN(c3cc(Cl)c(Cl)cc3Cl)CC2)c1`, the Potency entry in experiment [1] and in experiment [2] was “inactive” in each case.
On to `c1csc(CNc2ncnc3ccc(-c4ccc5c(c4)OCO5)cc23)n1`, for which the Potency entry in experiment [1] and in experiment [2] was “inactive” in each case.
As to `COc1cccc(C2c3c(ncn(-c4ccc5c(c4)OCO5)c3=N)Oc3ccc4ccccc4c32)c1` (centres undefined), the Potency entry in experiment [1] and in experiment [2] was “inactive” in each case.
On to `COc1ccc([C@H]2[C@H](c3ccccc3)C(=O)N2Cc2ccccc2)cc1COc1ccc(NC(C)=O)cc1`, for which the Potency result in experiment [1] and in experiment [2] was “inactive” each time.
Regarding `Cc1ccsc1CNc1ncnc2ccc(-c3c(C)noc3C)cc12`, the Potency entry in experiment [1] and in experiment [2] was “inactive” in each case.
For the compound `CC1OC2OC3C(OCC(O)C3O)OC(=O)C34CCC(C)(C)CC3C3=CCC5C6(C)CC(O)C(OC7OC(CO)C(O)C(O)C7OC7OCC(OC(=O)CC(C)(O)CC(=O)OC1C(OC1OCC(O)C(O)C1O)C2O)C(O)C7O)C(C)(CO)C6CCC5(C)C3(C)CC4O` (centres undefined), the Potency result in experiment [1] and in experiment [2] was “inactive” in each case.
With `O=C1NS(=O)(=O)c2cc(Cl)ccc21`, the Potency entry in experiment [1] and in experiment [2] was “inactive” throughout.
Regarding `O=S1(=O)N=C(Oc2ccc(C(F)(F)F)cc2)c2ccccc21`, the Potency entry in experiment [1] and in experiment [2] was “inactive” in each case.
On to `Cc1cc(C(=O)Nc2ccc(NC(=O)Cc3ccc(Cl)c(Cl)c3)cc2)no1`, for which the Potency entry in experiment [1] and in experiment [2] was “inactive” throughout.
As for `N#Cc1cc(NC(=O)Nc2cccc(-c3ccncc3)n2)ccc1Cl`, the Potency entry in experiment [1] and in experiment [2] was “inactive” in each case.
As for `O=C1CCc2cc(S(=O)(=O)Nc3ccc4ncccc4c3)ccc2N1`, the Potency result in experiment [1] and in experiment [2] was “inactive” each time.
In the case of `CCCCN(C)C(=O)Cn1nc(-c2ccc(C(C)(C)C)cc2)ccc1=O`, the Potency result in experiment [1] and in experiment [2] was “inactive” each time.
On to `CC(=O)Nc1sc2c(c1-c1ccc(F)cc1)CCNC2`, for which the Potency entry in experiment [1] and in experiment [2] was “inactive” in each case.
As to `Cc1noc(-c2ccc(-c3ccc(CC(=O)O)cc3)cc2)c1NC(=O)O[C@H](C)c1ccccc1Cl`, the Potency entry in experiment [1] and in experiment [2] was “inactive” each time.
In the case of `Cc1noc(C)c1-c1ccc2ncnc(NCc3cccc(-c4ccccc4)c3)c2c1`, the Potency result in experiment [1] and in experiment [2] was “inactive” in each case.
Regarding `COc1cc(/C=C/CO)cc(OC)c1O[C@@H]1O[C@H](CO[C@@H]2O[C@H](CO)[C@@H](O)[C@H](O)[C@H]2O)[C@@H](O)[C@H](O)[C@H]1O`, the Potency entry in experiment [1] and in experiment [2] was “inactive” in each case.
On to `O=C(Nc1ccc(Cl)c(Cl)c1)Nc1nnc(-c2ccncc2)s1`, for which the Potency result in experiment [1] and in experiment [2] was “inactive” each time.
With `Cc1cccc(CNc2ccnc(-c3ccccc3C(F)(F)F)n2)c1`, the Potency result in experiment [1] and in experiment [2] was “inactive” throughout.
Regarding `Cc1cccc(-c2ccc3ncnc(NCc4cccc(F)c4)c3c2)c1`, the Potency result in experiment [1] and in experiment [2] was “inactive” each time.
`C#CCOc1ccc(-c2nnc3n2N=C(c2ccc(OC)c(OCC(C)=O)c2)CS3)cc1`: the Potency entry in experiment [1] and in experiment [2] was “inactive” each time.
Regarding `CN(C)C(=O)c1cccc(-c2csc(N3CCC(C(N)=O)CC3)n2)c1`, the Potency entry in experiment [1] and in experiment [2] was “inactive” throughout.
`Cc1cnc(-c2ccccc2C(C)C)nc1NCc1ccc(C(N)=O)cc1`: the Potency result in experiment [1] and in experiment [2] was “inactive” throughout.
As to `Cc1ccc(S(=O)(=O)Nc2cc(C(=O)Nc3nc(-c4ccccc4)cs3)ccc2Cl)cc1`, the Potency entry in experiment [1] and in experiment [2] was “inactive” each time.
As for `O=[S+]([O-])(Nc1ccc(-c2ccccc2)cc1)c1ccc(NCc2ccc(Cl)cc2O)cc1`, the Potency entry in experiment [1] and in experiment [2] was “inactive” each time.
`C=C1CC[C@H]2C(=C)CC[C@H]3C(=C)C(=O)O[C@@H]3[C@@H]12`: the Potency entry in experiment [1] and in experiment [2] was “inactive” each time.
As to `O=C(Nc1ccc(S(=O)(=O)Nc2nccs2)cc1)c1cc(-c2ccccc2)nc2ccccc12`, the Potency result in experiment [1] and in experiment [2] was “inactive” in each case.
Take `O=S(=O)(c1ccc2c(c1)OCCO2)N1CCCN(S(=O)(=O)c2c(F)cccc2F)CC1`: the Potency entry in experiment [1] and in experiment [2] was “inactive” each time.
For the compound `COc1cc(O)c(C(CC(=O)N2CCCC(C)C2)c2ccc(C)cc2)c(OC)c1` (centres undefined), the Potency result in experiment [1] and in experiment [2] was “inactive” in each case.
For the compound `Cn1nnnc1Sc1ncnc2scc(-c3ccc(C(=O)OC(C)(C)C)cc3)c12`, the Potency entry in experiment [1] and in experiment [2] was “inactive” in each case.
In the case of `O=C1CCc2cc(S(=O)(=O)Nc3ccncc3)ccc2N1`, the Potency result in experiment [1] and in experiment [2] was “inactive” throughout.
With `COc1cccc(C2c3c(ncn(-c4cccnc4)c3=N)Oc3ccc4ccccc4c32)c1` (centres undefined), the Potency result in experiment [1] and in experiment [2] was “inactive” in each case.
Turning to `CCCCNc1nc(C)nc2c1nc(-c1ccccc1)n2CCCCN(CC)CC`, the Potency entry in experiment [1] and in experiment [2] was “inactive” in each case.
For `COc1cccc(C2c3c(ncn(-c4ccccc4SC)c3=N)Oc3ccc4ccccc4c32)c1` (centres undefined), the Potency result in experiment [1] and in experiment [2] was “inactive” each time.
For the compound `O=C1c2ccccc2C(=O)N1c1cncc2ccccc12`, the Potency entry in experiment [1] and in experiment [2] was “inactive” each time.
Take `Cc1ccc(-c2cc(C(=O)Nc3ccc(S(=O)(=O)Nc4ccc(C#N)cc4)cc3)c3ccccc3n2)cc1C`: the Potency entry in experiment [1] and in experiment [2] was “inactive” throughout.
